BAZ2B inh – qHTS Assay for Inhibitors of BAZ2B; Bromodomain adjacent to zinc finger domain protein 2B (Homo sapiens), Q9UIF8; AlphaScreen BAZ2B-H3K14Ac peptide displacement; Potency, µM (doses to about 114 µM), without a hit: at the highest dose activity change, negative = inhibition, usual class: inhibitors; 360,000 tested, 4.4% active; further: on the % scale 0 is the no-effect control and ±100 the full control effect; nearly all actives have a fitted effect of over 60% in size
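BAZ2B (50 nM) with biotin-H3(5-23)K14Ac peptide (50 nM) in PBS pH 7.4, 0.01% Tween-20, preformed 30 min, then compound 30 min at room temperature; top concentration 110uM. AlphaScreen streptavidin donor/nickel chelate acceptor beads (10 ug/mL final), 20 min dark, signal read.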
G9a inh – qHTS Assay for Inhibitors of Histone Lysine Methyltransferase G9a | Histone-lysine N-methyltransferase EHMT2 (Homo sapiens), Q96KQ7 | G9a H3K9 monomethylation, AlphaScreen, 2 h | Potency, µM (doses to about 102 µM), for inactives: top-dose activity, negative = inhibition, actives largely listed as inhibitors | 350,000 tested, 8.8% active | AID 504332, 2011; further: on the % scale 0 is the no-effect control and ±100 the full control effect; nearly all actives have a fitted effect of over 75% in size
Target sequence (Q96KQ7 913-1193 limits assumed): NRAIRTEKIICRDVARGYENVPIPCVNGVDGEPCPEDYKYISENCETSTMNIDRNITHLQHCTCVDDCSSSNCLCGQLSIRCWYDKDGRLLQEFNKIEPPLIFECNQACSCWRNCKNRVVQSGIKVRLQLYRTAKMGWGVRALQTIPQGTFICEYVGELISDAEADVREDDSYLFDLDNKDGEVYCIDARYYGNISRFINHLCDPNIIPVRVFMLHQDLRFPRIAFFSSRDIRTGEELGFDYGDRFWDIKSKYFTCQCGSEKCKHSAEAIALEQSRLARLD
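Chemiluminescent proximity detection of H3K9 monomethylation, read after 10 min bead incubation in the dark. Reaction: 20 nM G9a, 500 nM biotin-H3K9 peptide, 20 uM SAM cofactor, 2 h, room temperature, following 15 min enzyme-compound preincubation.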
Sfp inh – qHTS Assay for Inhibitors of Bacillus subtilis Sfp phosphopantetheinyl transferase (PPTase). Biochemical Sfp PPTase activity, qHTS. Potency, µM, for the others: largest response in the series, negative = inhibition, most hits filed as inhibitors. 310,000 tested, 3.5% active. AID 1490, 2009;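 further: the enzyme is Sfp with the accession as filed and its product quenches rhodamine fluorescence; 0% = enzyme reaction without inhibitor and -100% = no enzyme wells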
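Fluorescence-quenching assay: 15 nM Sfp-PPTase preincubated 15 min at room temperature with compound, then 5 uM rhodamine-CoA and 12.5 uM BHQ-2-labelled YbbR peptide added. Fluorescence (ex 525/em 598 nm) read at start and after 30 min; difference gives rate.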
L3MBTL1 inh – qHTS Assay for the Inhibitors of L3MBTL1; AlphaScreen L3MBTL1–H3K9me1 peptide binding; Lethal(3)malignant brain tumor-like protein 1 (Homo sapiens), Q9Y468; 230,000 tested, 0.66% active; Potency, µM (top dose mostly 57.1 µM), inactives show top-dose activity, negative = inhibition, hits mostly inhibitors; further: on the % scale 0 is the no-effect control and ±100 the full control effect; nearly all actives have a fitted effect of over 60% in size
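L3MBTL1 50 nM + b-AHA-H3(1-15)K9me1 75 nM, 30 min RT; compound added, 30 min RT; streptavidin donor/Ni-chelate acceptor beads 10 ug/mL each final, 30 min RT dark; AlphaScreen read.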
JMJD2A Tudor inh – qHTS Assay for Inhibitors of JMJD2A-Tudor Domain; Lysine-specific demethylase 4A (Homo sapiens), O75164; AlphaScreen JMJD2A-Tudor / H3K4me3 peptide binding; Potency, µM (top dose mostly 114 µM), for the others: top-dose activity change, negative = inhibition, usual class: inhibitors; 390,000 tested, 4.4% active; AID 504339, 2011; further: on the % scale 0 is the no-effect control and ±100 the full control effect; nearly all actives have a fitted effect of over 50% in size
HP1b chromo inh – HTS for Inhibitors of HP1-beta Chromodomain Interactions with Methylated Histone Tails; AlphaScreen HP1-beta / biotin-H3K9me3 peptide binding; Potency, µM (highest dose often 114 µM), for inactives: at the highest dose activity change, negative = inhibition, actives largely listed as inhibitors; 390,000 tested, 0.56% active; AID 540317, 2011; further: nearly all actives have a fitted effect of over 70% in size
Target sequence (P83916 whole entry, looked up): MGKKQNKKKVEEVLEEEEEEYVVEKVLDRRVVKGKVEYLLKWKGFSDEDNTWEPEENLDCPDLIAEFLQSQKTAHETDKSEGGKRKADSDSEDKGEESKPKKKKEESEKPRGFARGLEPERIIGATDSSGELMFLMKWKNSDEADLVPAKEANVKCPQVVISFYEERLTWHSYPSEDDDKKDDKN
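HP1-beta protein (50 nM final) preincubated 30 min at room temperature with biotinylated H3(1-18)K9me3 peptide (50 nM) in PBS pH 7.4, 0.01% Tween-20, then compound added for 30 min. AlphaScreen streptavidin donor/nickel chelate acceptor beads (10 ug/mL final), 30 min dark, luminescence read.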
* marks the source's active call; other numbers are inactive results; [ ] = another dose, or the depositor's remark. In the library only some 12% were active in any assay of this set; here they are far more common. The call rests on the fitted dose curve; in most records, active means well fitted curve in the direction sought with a large enough effect; inconclusive means small, poorly fitted or top-dose-only effect, or another doubt; inactive means no such curve, though single readings can be large; an effect the other way counts as inactive or inconclusive. Potency means the concentration at half of the fitted maximal effect.

What do the screens show for `Cn1cnc2c(NCc3ccccc3)nc(Cl)nc21`?
JMJD2A Tudor inh: -5%; HP1b chromo inh: 20%

What do the screens show for `O=c1[nH]c(CSc2ncn[nH]2)nc2ccccc12`?
BAZ2B inh: -3%; Sfp inh: -9%; L3MBTL1 inh: 3%; JMJD2A Tudor inh: inconclusive; HP1b chromo inh: -3%

Results for COc1ccc(C(=O)NC(=S)NCc2cccnc2)cc1Br ?
BAZ2B inh: inconclusive; G9a inh: -51%; Sfp inh: 8%; L3MBTL1 inh: -8%[11.4 µM]; JMJD2A Tudor inh: -21%; HP1b chromo inh: 69%

Results for CSCC[C@H](NC(=O)[C@@H]1Cc2ccccc2CN1)C(=O)NC1CCCCC1 ?
BAZ2B inh: -32%; G9a inh: 25µM*; Sfp inh: 4%; JMJD2A Tudor inh: -8%; HP1b chromo inh: 30%

Results for O=C(CCn1nc(-c2ccccc2)ccc1=O)NCCCN1CCCCCC1 ?
BAZ2B inh: 79µM*; Sfp inh: -14%; L3MBTL1 inh: 0%; JMJD2A Tudor inh: inconclusive; HP1b chromo inh: 15%

How did Cc1ccc(/C=N/NC(=O)CSc2nnc(-c3ccccc3)n2-c2ccc(Cl)cc2)o1 do in these assays?
BAZ2B inh: inconclusive; G9a inh: 45µM*; Sfp inh: -28%; L3MBTL1 inh: -15%; JMJD2A Tudor inh: -34%; HP1b chromo inh: -11%

Results for C(=C\c1ccccc1)/CSc1nnc(-c2ccccn2)n1Cc1ccco1 ?
BAZ2B inh: -35%; G9a inh: 16µM*; Sfp inh: 32µM*; L3MBTL1 inh: -8%; JMJD2A Tudor inh: inconclusive; HP1b chromo inh: 15%

Results for O=C(Cc1ccccc1)Nc1sc2c(c1C(=O)Nc1cccc(Cl)c1)CCCC2 ?
JMJD2A Tudor inh: -10%

How did COc1ccc(C2C(C(=O)c3ccco3)=C(O)C(=O)N2CCc2ccccc2)cc1OC (stereo not given) do in these assays?
BAZ2B inh: -35%; G9a inh: 50µM*; Sfp inh: -6%; L3MBTL1 inh: -6%; JMJD2A Tudor inh: 79µM*; HP1b chromo inh: -6%

How did COc1ccc(NC(=O)CN(C)C(C)C(=O)N2CCCCC2)cc1 (stereo not given) do in these assays?
BAZ2B inh: 22µM*; G9a inh: inconclusive; Sfp inh: inconclusive; JMJD2A Tudor inh: 0.89µM*; HP1b chromo inh: -50%

How did O=C(O)c1cccc(S(=O)(=O)N2CCCC2)c1 do in these assays?
BAZ2B inh: -4%; G9a inh: inconclusive; Sfp inh: 10%; L3MBTL1 inh: -1%; JMJD2A Tudor inh: -16%; HP1b chromo inh: 14%

Results for COc1ccc(NC(=O)C/C(C)=N/NC(=O)c2ccco2)c([N+](=O)[O-])c1 ?
BAZ2B inh: -10%; G9a inh: 45µM*; Sfp inh: -2%; JMJD2A Tudor inh: -14%; HP1b chromo inh: 16%

Results for O=C(OCc1cc(=O)n2c(n1)sc1ccccc12)c1ccc(O)cc1O ?
BAZ2B inh: -37%; G9a inh: inconclusive; Sfp inh: 5%; L3MBTL1 inh: inconclusive; JMJD2A Tudor inh: -20%; HP1b chromo inh: 29%

Results for N#Cc1nc(NCCO)nc(Nc2ccccc2)n1 ?
JMJD2A Tudor inh: -28%

Screening results: PubChem BioAssay, National Center for Advancing Translational Sciences (NCATS)
